This is an account of results in PubChem BioAssay (NCI).

About 83,000 compounds went through this panel and 20% of them were active in at least one assay; those are over-represented in the sample as a whole.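 In brief: 96-well plates, 48 h treatment, single concentration, percent growth endpoint.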 Values without a mark were called inactive. The source made the active and inactive calls. Rule for the calls: active = growth percent below 10; inactive = the rest.

Some test systems named below: HCT-15 colon; HT29 colon; SNB-75 CNS; SNB-19 CNS; U251 CNS; PC-3 prostate; SK-MEL-5 melanoma; UACC-62 melanoma; LOX IMVI melanoma; SK-MEL-28 melanoma; SK-MEL-2 melanoma; EKVX NSCLC; SN12C renal; TK-10 renal; ACHN renal; CAKI-1 renal; A498 renal; CCRF-CEM leukemia; MOLT-4 leukemia; UO-31 renal.
What all share (experiment): NCI-60 one-dose screen, 48 h (100 = growth as untreated, 0 = no growth, -100 = all killed)
Holding throughout (settings): 10 µM

With `O=C1Nc2cc(Cl)ccc2/C1=C/c1cccc(OCc2ccccc2)c1`, the growth with HCT-15 colon is -24.8% (active); in the experiment with HT29 colon, -43.8% (active); in the experiment with SNB-75 CNS, 16.8%; in the experiment on SNB-19 CNS it was 0.636% (active); with U251 CNS, -64.6% (active); in the experiment on PC-3 prostate, 6.84% (active). Moreover, the growth in the experiment on SK-MEL-5 melanoma was -98% (active); in the experiment on UACC-62 melanoma, -32.6% (active); with LOX IMVI melanoma, -82.6% (active); in the experiment on SK-MEL-28 melanoma, 4.09% (active); with SK-MEL-2 melanoma it was -31.8% (active); with EKVX NSCLC, 11.3%. Further, the growth in the experiment on SN12C renal was -26.7% (active); with TK-10 renal, 33.6%; in the experiment on ACHN renal, 9.76% (active); with CAKI-1 renal it was 9.35% (active); in the experiment on A498 renal, 49.9%; in the experiment on CCRF-CEM leukemia it was 0.155% (active). The growth in the experiment with MOLT-4 leukemia was 5.59% (active).
`COc1ccc2nc(Cl)c(-c3cc(-c4ccccc4)nc(N)n3)cc2c1`: the growth is -64.5% (active) in the experiment on HCT-15 colon; 7.7% (active) in the experiment on HT29 colon; -1.67% (active) with SNB-75 CNS; 7.38% (active) with SNB-19 CNS; -62.4% (active) in the experiment on U251 CNS; 33.6% with PC-3 prostate. The growth in the experiment with SK-MEL-5 melanoma was 66%; with UACC-62 melanoma it was 28.4%; in the experiment with LOX IMVI melanoma, -86% (active); in the experiment on SK-MEL-28 melanoma, 61.4%; in the experiment with SK-MEL-2 melanoma it was 69.5%; in the experiment with EKVX NSCLC, 59.8%. Moreover, the growth with SN12C renal was 10%; in the experiment with TK-10 renal, 74.4%; in the experiment on ACHN renal it was 55.4%; in the experiment with CAKI-1 renal, 60.4%; in the experiment with A498 renal it was 84.8%; in the experiment on CCRF-CEM leukemia it was -4.77% (active). Also, the growth with MOLT-4 leukemia is -18.1% (active).
For `CC(=O)OC[C@@]1(C)C2CC[C@]3(C)C(CC=C4C5CC(C)(C)CC[C@]5(C(=O)Nc5ccccc5)CC[C@]43C)[C@@]2(C)C[C@@H](OC(C)=O)[C@@H]1OC(C)=O` (some centres not stated), the growth is 25.1% with HCT-15 colon; 28.5% with HT29 colon; 58.4% in the experiment with SNB-75 CNS; 39.9% with SNB-19 CNS; 39.9% with U251 CNS; 27.7% with PC-3 prostate. In addition, the growth in the experiment on SK-MEL-5 melanoma is 2.74% (active); in the experiment on UACC-62 melanoma, 31%; in the experiment with LOX IMVI melanoma, 3.23% (active); in the experiment on SK-MEL-28 melanoma it was 59.2%; in the experiment on SK-MEL-2 melanoma, 35.4%; in the experiment with EKVX NSCLC it was 26.8%. For the same compound, the growth is 33.1% with UO-31 renal; 53.1% in the experiment with TK-10 renal; 34.4% in the experiment with ACHN renal; 37.2% in the experiment on CAKI-1 renal; 64.6% with A498 renal; 29.7% in the experiment on CCRF-CEM leukemia. In addition, the growth in the experiment with MOLT-4 leukemia was 24.4%.
For `COc1ccc2nc(Cl)c(-c3cc(-c4ccccc4)nc(=S)[nH]3)cc2c1`, the growth in the experiment on HCT-15 colon is 46.4%; with HT29 colon it was 43.7%; in the experiment with SNB-75 CNS it was 41.5%; in the experiment with SNB-19 CNS, 83.6%; with U251 CNS it was 87.2%; in the experiment with PC-3 prostate, 67.3%. Moreover, the growth is 6.49% (active) in the experiment on SK-MEL-5 melanoma; 23.2% with UACC-62 melanoma; 60.3% in the experiment on LOX IMVI melanoma; 50% with SK-MEL-28 melanoma; 9.29% (active) in the experiment with SK-MEL-2 melanoma; 65.6% with EKVX NSCLC. Besides, the growth in the experiment on SN12C renal is 75.6%; in the experiment with TK-10 renal, 129%; in the experiment on ACHN renal, 51.3%; in the experiment on CAKI-1 renal, 56.9%; in the experiment with A498 renal, 87.7%; in the experiment on CCRF-CEM leukemia, 64.5%. In addition, the growth in the experiment on MOLT-4 leukemia was 23.8%.
`NC1=NC(c2ccccc2Cl)N=C(Nc2nn[nH]n2)N1` (configuration not stated): the growth in the experiment with HCT-15 colon was 103%; with HT29 colon it was 115%; with SNB-75 CNS, 95.2%; in the experiment with SNB-19 CNS, 99.6%; in the experiment with U251 CNS, 97.5%; in the experiment with PC-3 prostate it was 103%. The growth with SK-MEL-5 melanoma was 98%; with UACC-62 melanoma, 94.1%; with LOX IMVI melanoma, 94.2%; in the experiment on SK-MEL-28 melanoma, 124%; in the experiment with SK-MEL-2 melanoma, 116%; in the experiment on EKVX NSCLC it was 96.2%. Moreover, the growth in the experiment on SN12C renal was 107%; in the experiment on TK-10 renal, 99.6%; in the experiment with ACHN renal, 103%; with CAKI-1 renal, 94.5%; with A498 renal it was 104%; in the experiment on CCRF-CEM leukemia, 151%. For the same compound, in the experiment with MOLT-4 leukemia, the growth was 124%.
`Cc1cccc2cc(-c3cc(-c4ccccc4)nc(=S)[nH]3)c(Cl)nc12`: the growth with HCT-15 colon is 53.2%; in the experiment on HT29 colon, 86.5%; in the experiment on SNB-75 CNS, 103%; with SNB-19 CNS it was 82.2%; in the experiment on U251 CNS, 99.1%; with PC-3 prostate, 72.5%. The growth in the experiment on SK-MEL-5 melanoma was 23.6%; in the experiment with UACC-62 melanoma, 37.5%; in the experiment on LOX IMVI melanoma, 66.9%; in the experiment on SK-MEL-28 melanoma it was 59.8%; in the experiment with SK-MEL-2 melanoma, 27.8%; in the experiment on EKVX NSCLC, 76.5%. The growth in the experiment with SN12C renal is 89.2%; with TK-10 renal, 136%; with ACHN renal, 78.1%; in the experiment on CAKI-1 renal it was 76.2%; in the experiment on A498 renal, 99%; in the experiment with CCRF-CEM leukemia it was 66.2%. For the same compound, in the experiment on MOLT-4 leukemia, the growth was 43.6%.
For the compound `COc1cc(OC(F)(F)F)ccc1C(=O)Nc1sc2c(c1C#N)CCC(=O)C2`, the growth with HCT-15 colon is 14.6%; in the experiment on HT29 colon, 95%; in the experiment on SNB-75 CNS, 93.7%; in the experiment with SNB-19 CNS, 91.8%; in the experiment on U251 CNS, 7.29% (active); in the experiment with PC-3 prostate, 37.6%. The growth in the experiment on SK-MEL-5 melanoma was 72.3%; in the experiment on UACC-62 melanoma it was 65.6%; in the experiment with LOX IMVI melanoma it was 64.7%; in the experiment with SK-MEL-28 melanoma it was 121%; with SK-MEL-2 melanoma, 105%; in the experiment with EKVX NSCLC it was 46.7%. Moreover, the growth is 62.4% with UO-31 renal; 94.2% in the experiment on TK-10 renal; 87.1% with ACHN renal; 71.6% in the experiment with CAKI-1 renal; 137% in the experiment on A498 renal; 18.3% in the experiment with CCRF-CEM leukemia. Further, the growth with MOLT-4 leukemia was 90.8%.
Take `O=C(c1ccc([N+](=O)[O-])c([N+](=O)[O-])c1O)n1[nH]c(=O)c2ccccc2c1=O`: the growth in the experiment on HCT-15 colon is 39.1%; with HT29 colon, 66.7%; in the experiment on SNB-75 CNS it was 93.5%; in the experiment with SNB-19 CNS, 72.9%; with U251 CNS it was 61.1%; in the experiment with PC-3 prostate it was 74.1%. The growth in the experiment on SK-MEL-5 melanoma is 77.8%; in the experiment on UACC-62 melanoma it was 60.3%; in the experiment with LOX IMVI melanoma, 56.6%; in the experiment with SK-MEL-28 melanoma, 92.7%; in the experiment with SK-MEL-2 melanoma it was 76.1%; in the experiment on EKVX NSCLC, 66.4%. Further, the growth was 70.2% in the experiment with SN12C renal; 120% with TK-10 renal; 76.6% in the experiment with ACHN renal; 82.4% with CAKI-1 renal; 133% with A498 renal; 30.5% in the experiment with CCRF-CEM leukemia. In the experiment on MOLT-4 leukemia, the growth was 36.3%.
